Results taken from PubChem BioAssay (Tox21).
“And” between values parts separate entries of the source, which are not always exact repeats. Equal values may be shown once. Results filed as inconclusive are left out. Entries that show only a call come without a potency. Where a structure was tested more than once in an assay, its records may differ in their call. The source made the active and inactive calls. Unless noted, the call rests on the fitted dose curve; in most records, active means well fitted curve in the direction sought with a large enough effect in the repeat runs; inconclusive means weak or mixed curves; inactive means no such curve, though single readings can be large; an effect the other way counts as inactive or inconclusive.

Columns and labels:
[1] = qHTS assay to identify aromatase inhibitors - cell viability counter screen (AID 743084);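 further: cells stimulated with testosterone during compound exposure; nearly all actives have a fitted effect of over 55% in size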; further: potency means the concentration at half of the fitted maximal effect
[2] = target: Aryl hydrocarbon receptor (Homo sapiens) (UniProt P35869); assay: qHTS assay to identify small molecule that activate the aryl hydrocarbon receptor (AhR) signaling pathway (AID 743085); further: nearly all actives have a fitted effect of over 15% in size; further: potency means the concentration at half of the fitted maximal effect;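 on activation: HG2L7.5c1 human HepG2 liver cells with stably integrated DRE-driven firefly reporter; series mostly up to about 70 µM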
Sequence of Aryl hydrocarbon receptor (Homo sapiens) (P35869 whole entry, looked up): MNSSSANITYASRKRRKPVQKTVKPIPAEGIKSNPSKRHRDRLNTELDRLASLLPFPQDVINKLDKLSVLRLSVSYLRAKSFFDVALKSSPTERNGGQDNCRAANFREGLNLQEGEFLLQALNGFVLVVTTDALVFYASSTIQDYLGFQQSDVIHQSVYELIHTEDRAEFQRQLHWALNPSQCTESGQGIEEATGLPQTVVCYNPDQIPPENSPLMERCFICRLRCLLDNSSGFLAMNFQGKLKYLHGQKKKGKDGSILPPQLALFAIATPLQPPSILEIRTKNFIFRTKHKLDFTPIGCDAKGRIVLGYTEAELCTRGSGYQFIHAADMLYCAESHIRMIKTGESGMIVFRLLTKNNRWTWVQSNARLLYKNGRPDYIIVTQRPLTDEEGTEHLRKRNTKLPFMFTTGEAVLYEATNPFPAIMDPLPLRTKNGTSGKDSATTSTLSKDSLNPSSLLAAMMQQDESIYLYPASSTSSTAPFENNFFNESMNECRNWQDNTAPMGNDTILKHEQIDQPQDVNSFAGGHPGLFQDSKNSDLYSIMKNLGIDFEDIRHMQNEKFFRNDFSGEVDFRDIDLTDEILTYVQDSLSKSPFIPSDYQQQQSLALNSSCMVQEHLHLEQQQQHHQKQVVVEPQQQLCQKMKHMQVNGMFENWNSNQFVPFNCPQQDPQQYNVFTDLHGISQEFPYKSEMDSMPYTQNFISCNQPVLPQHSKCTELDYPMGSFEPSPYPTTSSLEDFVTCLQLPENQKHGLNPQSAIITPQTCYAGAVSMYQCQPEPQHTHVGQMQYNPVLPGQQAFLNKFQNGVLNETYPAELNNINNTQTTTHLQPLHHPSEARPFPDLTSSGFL
Method in brief: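 HepG2 cells stably carrying a 20-DRE firefly luciferase reporter (HG2L7.5c1) treated with compound for 24 hr at 37C. Luciferase read by ONE-Glo luminescence, with CellTiter-Fluor viability read first.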

[3] = qHTS assay to identify small molecule that activate the aryl hydrocarbon receptor (AhR) signaling pathway - cell viability counter screen (AID 743086); further: nearly all actives have a fitted effect of over 45% in size; further: potency means the concentration at half of the fitted maximal effect
Method in brief: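 Cytotoxicity counter screen: CellTiter-Fluor signal (30 min, 37 C) in 4000 HepG2 cells/well carrying the DRE-luciferase reporter, following 24 h compound exposure at 37 C.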

[4] = target: Peroxisome proliferator-activated receptor gamma (Homo sapiens) (UniProt P37231); assay: qHTS assay to identify small molecule agonists of the peroxisome proliferator-activated receptor gamma (PPARg) signaling pathway (AID 743094; active means well fitted activation curve with a large enough effect in the signal ratio in the repeat runs, not every such curve was filed as active; the % refers to the signal ratio; further: potency means the concentration at half of the fitted maximal effect)
Sequence of Peroxisome proliferator-activated receptor gamma (Homo sapiens) (P37231 whole entry, looked up): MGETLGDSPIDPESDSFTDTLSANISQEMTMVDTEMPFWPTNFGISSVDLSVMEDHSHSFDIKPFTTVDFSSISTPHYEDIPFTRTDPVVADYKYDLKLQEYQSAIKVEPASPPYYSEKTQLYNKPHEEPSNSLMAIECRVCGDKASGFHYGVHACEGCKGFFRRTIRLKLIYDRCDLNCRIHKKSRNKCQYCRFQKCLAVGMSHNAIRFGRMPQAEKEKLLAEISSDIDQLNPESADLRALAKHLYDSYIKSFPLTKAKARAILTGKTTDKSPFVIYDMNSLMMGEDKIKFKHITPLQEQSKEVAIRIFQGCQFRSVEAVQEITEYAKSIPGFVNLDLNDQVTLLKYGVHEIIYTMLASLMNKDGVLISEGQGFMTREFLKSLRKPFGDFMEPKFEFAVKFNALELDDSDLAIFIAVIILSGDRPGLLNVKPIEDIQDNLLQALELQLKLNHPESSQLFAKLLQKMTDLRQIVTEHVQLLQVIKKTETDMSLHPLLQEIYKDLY
Method in brief: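 Fluorescence-based beta-lactamase readout in HEK293H PPARg UAS-bla cells after 17 h compound exposure (37C) and 1 h B/G FRET substrate incubation at room temperature.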

[5] = qHTS assay to identify small molecule antagonists of the peroxisome proliferator-activated receptor gamma (PPARg) signaling pathway - cell viability counter screen (AID 743194); conditions: Potency: co-treated with 50 nM rosiglitazone unless noted; further: nearly all actives have a fitted effect of over 55% in size; further: potency means the concentration at half of the fitted maximal effect
Method in brief: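 Viability was measured as CellTiter-Glo luminescence in GeneBLAzer PPARg UAS-bla HEK293H cells. These cells had been exposed 17 h at 37 C to compounds together with rosiglitazone at 50 nM final, with the beta-lactamase readout taken in the same wells.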

[6] = qHTS assay for small molecule agonists of the antioxidant response element (ARE) signaling pathway - cell viability counter screen (AID 743203; calls by dose curve; further: nearly all actives have a fitted effect of over 55% in size; further: potency means the concentration at half of the fitted maximal effect)
Method in brief: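 Parallel cytotoxicity read-out for the ARE-bla screen: HepG2 reporter cells, 16 hrs with compounds, then CellTiter-Glo luminescence.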

[7] = qHTS assay for small molecule activators of the heat shock response signaling pathway - cell viability counter screen (AID 743209); further: nearly all actives have a fitted effect of over 50% in size; further: potency means the concentration at half of the fitted maximal effect
Method in brief: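 To flag cytotoxic compounds, HSE-bla HeLa cells plated at 1500 cells/well were dosed for 5 h at 37 C, followed by the reporter FRET read and then CellTiter-Glo, with luminescence recorded 30 min after reagent addition.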

[8] = qHTS assay for small molecule activators of the heat shock response signaling pathway (AID 743210; active means well fitted activation curve with a large enough effect in the signal ratio in the repeat runs, with a control signal flat, not every such curve was filed as active; the % refers to the signal ratio; further: series mostly up to about 63 µM)
Method in brief: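 Compound exposure lasted 5 h at 37 C in HeLa cells carrying a heat-shock-element-driven beta-lactamase reporter. Read-out: fluorescence intensity after 2.5 h room-temperature loading with LiveBLAzer B/G FRET substrate.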

[9] = qHTS assay for small molecule agonists of the antioxidant response element (ARE) signaling pathway (AID 743202; active means well fitted activation curve with a large enough effect in the signal ratio in the repeat runs, not every such curve was filed as active; the % refers to the signal ratio)
Method in brief: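 After 16 hours of compound treatment at 37 C, HepG2 cells with a stably integrated ARE-driven beta-lactamase reporter were loaded 2 hours at room temperature with LiveBLAzer B/G FRET substrate and fluorescence intensity measured.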

[10] = target: Peroxisome proliferator-activated receptor gamma (Homo sapiens) (UniProt P37231); assay: qHTS assay to identify small molecule antagonists of the peroxisome proliferator-activated receptor gamma (PPARg) signaling pathway (AID 743191; calls by dose curve; further: series mostly up to about 63 µM; nearly all actives have a fitted effect of over 30% in size)
Method in brief: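 Beta-lactamase reporter under UAS control in HEK293H PPARg-bla cells; compound treatment 17 h at 37C. Read-out: fluorescence intensity after 1 h room-temperature incubation with LiveBLAzer B/G FRET substrate.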

Structure (SMILES) | Potency [1] | Potency [2] | Potency [3] | Potency [4] | Potency [5] | Potency [6] | Potency [7] | Potency [8] | Potency [9] | Potency [10]
C[C@]12CC[C@H]3[C@@H](CCC4=CC(=O)CC[C@@]43C)[C@@H]1CC[C@@H]2O | inactive | inactive | inactive | inactive | inactive | inactive | inactive | inactive |  | 
C[C@]12CC[C@@H]3c4ccc(OC(=O)N(CCCl)CCCl)cc4CC[C@H]3[C@@H]1CC[C@@H]2O | inactive | inactive | inactive | inactive | inactive |  |  | inactive |  | 
Clc1ccc(COC(Cn2ccnc2)c2ccc(Cl)cc2Cl)cc1 (stereo not drawn) | 33.5 µM (active) and 45.3 µM (active) and 60.9 µM (active) | inactive | 15.3 µM (active) | inactive | 20.4 µM (active) and 19.4 µM (active) and 29.8 µM (active) | 25.5 µM (active) and 19.3 µM (active) and 33.5 µM (active) | 36.3 µM (active) and 12.3 µM (active) |  |  | 
CC(C)CC(C)N (stereo not drawn) | inactive | inactive | inactive | inactive |  | inactive | inactive | inactive |  | 
CNC(C)Cc1ccc2c(c1)OCO2 (stereo not drawn) | inactive | inactive | inactive | inactive | inactive | inactive |  |  |  | 
[Cl][Sb]([Cl])[Cl] | inactive | inactive | inactive | inactive |  | inactive | inactive |  |  | 
Clc1ccc(C(c2ccccc2Cl)C(Cl)(Cl)Cl)cc1 (stereo not drawn) | inactive | inactive | inactive | inactive |  | 61.5 µM (active) | inactive |  |  | 
Nc1ccccc1C(=O)OC/C=C/c1ccccc1 | inactive | 61.3 µM (active) | inactive | inactive |  | 68.7 µM (active) | 34.8 µM (active) |  |  | 
NNC(=O)c1ccccc1 | inactive | 15.8 µM (active) | inactive | inactive | inactive | inactive |  | inactive | inactive | 
Clc1ccc(C(c2ccc(Cl)cc2)C(Cl)(Cl)Cl)cc1 | inactive | inactive | inactive | inactive |  | 48.9 µM (active) and inactive | 55.3 µM (active) and 54.9 µM (active) and inactive | inactive |  | 
O=C(NC(=O)c1c(F)cccc1F)Nc1cc(Cl)c(OC(F)(F)C(F)F)c(Cl)c1 | inactive | 0.137 µM (active) | inactive |  | inactive | inactive | inactive | inactive |  | inactive
O=C(CBr)c1ccc(O)cc1 | inactive | inactive | inactive |  | inactive | inactive |  |  |  | 
CC(C)CCCCCOC(=O)c1ccccc1C(=O)OCCCCCC(C)C | inactive | inactive | inactive | inactive | inactive | inactive | inactive | inactive |  | 
ClC(Cl)=C(Cl)Cl | inactive | inactive | inactive |  | inactive | inactive | inactive | inactive | inactive | 
Fc1cccc(Cl)c1CCl | inactive | inactive | inactive | inactive | inactive | inactive | inactive | inactive |  | 
ClC1=C(Cl)C2(Cl)C3C(Cl)C=CC3C1(Cl)C2(Cl)Cl (stereo not drawn) | inactive | inactive | inactive | inactive | 55.2 µM (active) and 24.5 µM (active) | 61.1 µM (active) |  |  |  | 
CC(C)[C@H](C(=O)O[C@H](C#N)c1cccc(Oc2ccccc2)c1)c1ccc(Cl)cc1 | inactive | inactive | inactive |  | inactive | inactive | inactive |  | inactive | 
CN(C)C(=S)[S-].CN(C)C(=S)[S-].[Cu+2] | 1.87 µM (active) | inactive | 8.36 µM (active) |  | 2.12 µM (active) | 3.33 µM (active) |  |  |  | 
COc1ccc(/C(=C/C(=O)N2CCOCC2)c2ccc(Cl)cc2)cc1OC | inactive | inactive | inactive | inactive | inactive | inactive | inactive | inactive |  | 
Clc1ccc(CSC(Cn2ccnc2)c2ccc(Cl)cc2Cl)cc1 (stereo not drawn) | inactive | inactive | inactive | inactive | 29.8 µM (active) | 29.8 µM (active) | 29.8 µM (active) |  |  | 
COc1cccc(C(=O)CCN[C@@H](C)[C@H](O)c2ccccc2)c1 | inactive | inactive | inactive |  | inactive |  |  |  |  | 
[Cd+2].[Cl-].[Cl-] | 24.5 µM (active) | inactive | 2.19 µM (active) and 3.06 µM (active) |  | 1.55 µM (active) | 692 nM (active) and 545 nM (active) |  |  |  | 
CCOC(=O)CC(=O)CCl | 30.6 µM (active) | inactive | inactive | 21.9 µM (active) |  | inactive |  |  |  | 

Structure (SMILES) | Potency [1] | Potency [2] | Potency [3] | Potency [4] | Potency [5] | Potency [6] | Potency [7] | Potency [8] | Potency [9] | Potency [10]
O=C1NCN(c2ccccc2)C12CCN(CC1COc3ccccc3O1)CC2 (stereo not drawn) | inactive | inactive | inactive | inactive |  | inactive | inactive | inactive | inactive | 
COc1cc(N)c(Cl)cc1C(=O)NC1CN2CCC1CC2 (stereo not drawn) | inactive | inactive | inactive |  | inactive | inactive |  | inactive | inactive | 
CCN | inactive | inactive | inactive |  | inactive | inactive | inactive |  |  | inactive
BrC(Br)Br | inactive | inactive | inactive | inactive | inactive | inactive | inactive | inactive |  | 
CC(C)CCCCCCCOP(=O)(Oc1ccccc1)Oc1ccccc1 | inactive | inactive | inactive | inactive | inactive | inactive | inactive | inactive |  | 
N#CCCSCCC#N | inactive | inactive | inactive | inactive | inactive | inactive | inactive | inactive |  | 
O=c1[nH]c2ccccc2n1C1CCN(CCCC(c2ccc(F)cc2)c2ccc(F)cc2)CC1 | 54.5 µM (active) | inactive | inactive | inactive | 24.5 µM [setting not given] (active) | 24.3 µM (active) and 33.5 µM (active) | 24.5 µM (active) and 13.3 µM (active) |  |  | 
CN(C)S(=O)(=O)N(SC(F)(Cl)Cl)c1ccccc1 | 27.3 µM (active) | inactive | 61.1 µM (active) |  | 3.89 µM (active) | 8.63 µM (active) |  |  |  | 
CC(C)(C)OO | inactive | inactive | inactive | inactive | inactive | inactive | inactive |  |  | 
COC12CC[C@@]3(C[C@@H]1C(C)(O)C(C)(C)C)[C@H]1Cc4ccc(O)c5c4[C@@]3(CCN1CC1CC1)[C@H]2O5 (stereo partly drawn) | 60.7 µM (active) | inactive | 60.7 µM (active) |  | inactive | 68.1 µM (active) |  |  |  | 
CCCCCCCCCCCCCN1CC(C)OC(C)C1 (stereo not drawn) | inactive | inactive | inactive | inactive | inactive | inactive | inactive | inactive |  | 
CC(C)(C)c1cc([N+](=O)[O-])cc(C(C)(C)C)c1O | 21.7 µM (active) | inactive | inactive |  | 6.16 µM (active) |  | inactive | inactive | inactive | 
C=CC(=O)OCCCCOC(=O)C=C | 48.6 µM (active) | inactive | inactive | 9.77 µM (active) |  |  | 5.49 µM (active) |  |  | 
BrCBr | inactive | inactive | inactive | inactive | inactive | inactive | inactive | inactive |  | 
CC1(C)CC/C(=C/c2ccc(Cl)cc2)C1(O)Cn1cncn1 (stereo not drawn) | inactive | 8.6 µM (active) | inactive |  | inactive |  |  |  |  | 
CCOC(=O)C1(c2ccccc2)CCN(CCC(C#N)(c2ccccc2)c2ccccc2)CC1 | inactive | inactive | inactive and 59.6 µM (active) |  | inactive | inactive | inactive |  |  | 
C=CC(=O)OCC(COC(=O)C=C)(COC(=O)C=C)COC(=O)C=C | 2.73 µM (active) | inactive | 19.3 µM (active) |  | 6.92 µM (active) | 43.3 µM (active) | 2.45 µM (active) |  |  | 
CN(C)C(=S)S | 14 µM (active) and 764 nM (active) and 4.86 µM (active) | inactive | inactive and 21.7 µM (active) |  | inactive | inactive | 5 µM (active) and inactive and 2.19 µM (active) |  |  | 
CCCCCCCCCBr | inactive | inactive | inactive |  | inactive | inactive | inactive | inactive |  | 
CN(C)CCc1c[nH]c2cccc(O)c12 | inactive | inactive | inactive |  | inactive | inactive | inactive |  |  | 
CC1(C)[C@H](C(=O)O[C@H](C#N)c2cccc(Oc3ccccc3)c2)[C@@H]1/C=C(\Cl)C(F)(F)F | inactive | inactive | inactive |  | inactive | inactive | inactive |  |  | 
CC(C)[C@H](C(=O)OC(C#N)c1cccc(Oc2ccccc2)c1)c1ccc(OC(F)F)cc1 (stereo partly drawn) | inactive | inactive | inactive |  | inactive | inactive | inactive |  |  | 
CC[C@H](C)[C@H]1O[C@]2(C=C[C@@H]1C)C[C@@H]1C[C@@H](C/C=C(\C)[C@@H](O[C@H]3C[C@H](OC)[C@@H](O[C@H]4C[C@H](OC)[C@@H](O)[C@H](C)O4)[C@H](C)O3)[C@@H](C)/C=C/C=C3\CO[C@@H]4[C@H](O)C(C)=C[C@@H](C(=O)O1)[C@]34O)O2 | inactive and 18.1 µM (active) | inactive | inactive and 11.4 µM (active) |  | 9.15 µM (active) | 11.4 µM (active) | 12.9 µM (active) | inactive |  | 
